Measured values reported in PubChem BioAssay AID1578 (Sanford-Burnham Center for Chemical Genomics, 2009).
Screen size: about 290,000 compounds; about 3,000 (1%) were called active. The list comes from a sample in which actives are over-represented; it also holds similar structures and randomly drawn compounds. Unmarked numbers belong to inactive results. Rule as the data show it: active = inhibition mostly above about 36% (no sharp cut-off); inactive = mostly below about 34%.

Test: NOD1 signaling inhibitors, primary screen, cell-based, luminescence, uHTS (AID 1578);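 also: HEK-293T reporter cells stimulated with the NOD1 agonist gamma-tri-DAP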
Conditions: NOD1-driven NF-kB luciferase reporter cells, at 4 µM, active compounds read high
For `CCN1CCN(Cc2ccc(NC(=O)c3ccc(C)c(NC(=O)c4ccnnc4)c3)cc2C(F)(F)F)CC1`, the inhibition was 3.7%. `O=C(c1ccc(F)cc1)N1CCN(C2=NS(=O)(=O)c3ccccc32)CC1` gave an inhibition of -41.6%. With `CCCCNC(=O)Nc1c(C(=O)OCC)[nH]c2ccccc12` the inhibition was -25.1%. In the case of `CCOc1cc(/C=C2\C(=O)ON=C2c2ccccc2)cc(Br)c1O`, the inhibition is reported as 39.5% (active). Work on `Cc1cc(O)c(C(=O)/C=C/c2ccc(C(C)C)cc2)c(=O)o1` yielded an inhibition of 5.9%. `COc1ccc(OC)c(Nc2nc(NCc3ccco3)nc(N)c2[N+](=O)[O-])c1` showed an inhibition of -6.4%. For `CCCCC(=O)Nc1ncc([N+](=O)[O-])s1`, the inhibition was -10.8%. For `COc1ccc(C2/C(=C(/O)c3ccc(C)cc3)C(=O)C(=O)N2C)c(OC)c1` (centres undefined), the inhibition was -29.5%. With `O=C1N/C(=N\N=C\c2cccnc2)SC1Cc1ccc(SC(F)F)cc1` (centres undefined) the inhibition was 106% (active). `Nc1ccccc1Nc1cc(-c2ccccc2)nn1-c1ccccc1` gave an inhibition of -20.6%. Work on `CCOC(=O)C1CCN(S(=O)(=O)c2ccc3c(c2)CCN3C(C)=O)CC1` yielded an inhibition of 6.1%. `Cn1ncc2c(Nc3ccc(Cl)c(Cl)c3)ncnc21` gave an inhibition of -5.2%. With `CN1CCN(S(=O)(=O)c2ccc(Sc3nnnn3-c3ccccc3)c([N+](=O)[O-])c2)CC1` the inhibition was 93.5% (active). Molecule `CC(C)(C)c1nnc(N/N=C/c2ccccc2O)n(N)c1=O` has an inhibition of -45.8%. In the case of `CCN(CC)S(=O)(=O)c1cc(NC(=O)Cn2ncc(Cl)c(Cl)c2=O)ccc1C`, the inhibition is reported as 62.3% (active). Molecule `N#Cc1c(N)nc(SCc2ccncc2)c(C#N)c1-c1cccs1` has an inhibition of 61.6%. For `O=C(Nc1cccnc1)Nc1cc(Cl)cc(Cl)c1`, the inhibition was 76.8% (active). For `O=C(Nc1cccc(S(=O)(=O)C(F)F)c1)c1ccc(Cl)c(S(=O)(=O)N2CCOCC2)c1`, the inhibition was 4.5%. Molecule `Cc1cc(C)c2sc(N(CCN(C)C)C(=O)c3ccc4ccccc4c3)nc2c1` has an inhibition of -10.4%. For `COc1cc(OC)cc(C(=O)Nc2cccc(NC(=O)c3ccccc3)c2)c1`, the inhibition was 2.4%. With `O=C(O)c1[nH]c2ccccc2c1C(c1cc(Br)ccc1O)c1c(C(=O)O)[nH]c2ccccc12` the inhibition was 76.6% (active). For `O=C(Nc1ccc(N2CCCCC2)cc1)c1ccccn1`, the inhibition was 89.3% (active). Molecule `Cc1ccc(NS(=O)(=O)c2cc3c4c(cccc4c2)C(=O)NC3=O)cc1` has an inhibition of 18.1%. In the case of `COc1ccc(/C=N/Nc2ccc(C(=O)O)cc2)cc1Br`, the inhibition is reported as 50.9% (active). Work on `COc1cc(NC(=O)CNc2cccc(S(=O)(=O)N3CCCC3)c2)cc(OC)c1` yielded an inhibition of -2.7%. Molecule `CC(C)(C)NCC(O)(c1ccc(Cl)cc1)c1ccc(Cl)cc1` has an inhibition of -30.2%. Molecule `COc1ccc(CCNC(=O)C(C)OC(=O)c2ccco2)cc1OC` (centres undefined) has an inhibition of -19.4%. Molecule `CC1CCc2c(sc(NC(=O)c3ccco3)c2C(=O)O)C1` (centres undefined) has an inhibition of 14.4%. `Cc1ccccc1NC(=O)Cc1nc(COC(=O)c2cc(Cl)ccc2O)cs1` gave an inhibition of -19.6%. In the case of `CCc1cc(-c2nc(N)ncc2-c2ccc(Br)cc2)c(O)cc1OC`, the inhibition is reported as -5.1%. `O=C(NNc1nc2c(F)cc(F)cc2s1)c1ccccc1` gave an inhibition of -5.8%. In the case of `COCCNC(=O)/C(C#N)=C/c1ccc(O)c([N+](=O)[O-])c1`, the inhibition is reported as -50.1%. Work on `Cc1ccc(CNC(=O)/C=C/c2ccc(Br)o2)cc1` yielded an inhibition of -7.4%. With `Cc1cccc(NCc2ccc(O)c3ncccc23)c1` the inhibition was -29%. Molecule `O=C(Nc1nnc(-c2ccccc2)o1)C1CCCCC1` has an inhibition of -11.8%. Work on `Oc1ccc(Cl)cc1C=Nc1ccc2c3c(cccc13)CC2` yielded an inhibition of 38.7%. For `O=S(=O)(NC1CC1)c1ccccc1`, the inhibition was -1%. Molecule `CC(=O)O/N=C(/c1nonc1N)N(C)C` has an inhibition of -21.6%. `O=C(CN1C(=O)CCSc2ccc(S(=O)(=O)N3CCCC3)cc21)Nc1ccccc1Cl` gave an inhibition of -4.7%. `COc1ccc(-c2[nH]ncc2CN(C)Cc2cccnc2)c(OC)c1` gave an inhibition of -16.3%. With `O=C(CSC1=NC(=O)C(Cc2ccccc2)C(=O)N1)NC1CCCCC1` (centres undefined) the inhibition was -8.3%. `CCOC(=O)c1cnc(N2CCN(c3ccccc3)CC2)[nH]c1=O` gave an inhibition of 1.6%. Work on `O=C(COC(=O)c1ccco1)Nc1ccccc1[N+](=O)[O-]` yielded an inhibition of -4.7%. Work on `Nc1nc(-c2ccc(F)cc2)cc(C(F)(F)F)n1` yielded an inhibition of 9.6%. With `O=C(CCCCCN1C(=O)CCC1=O)NCc1ccccc1` the inhibition was -1.8%. `Cc1sc(NC(=O)CSc2nc(O)cc(=O)[nH]2)nc1-c1ccccc1` gave an inhibition of -24.3%. Work on `COc1ccc(-n2c(C)cc(/C=C3/SC(=O)N(CC(=O)N4CCOCC4)C3=O)c2C)cc1` yielded an inhibition of -15%. For `Cc1noc(C(=O)NCc2ccco2)c1Cl`, the inhibition was -14.8%. In the case of `N#Cc1cc([N+](=O)[O-])ccc1NC(=O)COC(=O)CC1CCCC1`, the inhibition is reported as -12.2%. Work on `Cc1ccc(S(=O)(=O)NCCC(=O)O)cc1` yielded an inhibition of -3.1%. In the case of `O=C(Nc1ccc(Cl)cc1)Nc1cccc(C(=O)O)c1`, the inhibition is reported as 67.9% (active). Molecule `O=C(Nc1ccccc1)Nc1nc(-c2ccccc2)cs1` has an inhibition of -13.8%. With `CCOc1ccc(NC(=O)CN(C)C(=O)CSC(C)C(=O)Nc2cc(C)on2)cc1OCC` (centres undefined) the inhibition was 44.5% (active). `CC(C)COC(=O)c1cccc2c1-c1ccccc1/C2=N\O` showed an inhibition of 14.1%. With `Cc1ccc(-c2c[n+]3c(n2-c2ccccc2)CCC3)cc1` the inhibition was 25.4%. `COc1ccc(-c2nsc3c(N4CCCCC4)ncnc23)cc1` gave an inhibition of 46.2%. In the case of `COc1ccc2c(c1)c(CC(=O)Nc1nnc(C3CC3)s1)c(C)n2C(=O)c1ccc(Cl)cc1`, the inhibition is reported as 64.9% (active). For `COc1cc(O)cc(O)c1C(=O)/C=C/c1ccccc1`, the inhibition was 49.8% (active). For `CCOC(=O)c1c(-c2ccc(C)o2)csc1NC(=S)NC(=O)N(C)C`, the inhibition was 97.4% (active). Molecule `COc1ccc(C(=O)NCc2nnc(SCC(=O)N3CCCCC3)o2)cc1OC` has an inhibition of 8.1%. For `O=C(CN1CCOCC1)OCCCc1ccccc1`, the inhibition was -23.1%. Molecule `COCCn1c(C)cc(C(=O)CSc2nc3ccccc3s2)c1C` has an inhibition of 54%. With `CCCCN(C)C(=O)C1CCC(CNS(=O)(=O)c2ccc3c(c2)CC(C)N3C(C)=O)CC1` (centres undefined) the inhibition was -1.6%. Work on `COc1ccc(-c2nc(CN3CCN(c4cc(C)nc(C)c4)CC3)c(C)o2)c2ccccc12` yielded an inhibition of -23.4%. In the case of `CCOc1ccc(/C=C/C(O)=C2/C(=O)NC3(C)CC2c2ccccc2O3)cc1OC` (centres undefined), the inhibition is reported as 46.7%. Molecule `O=C(CSc1nnnn1-c1ccccc1)Nc1ccc(Cl)cc1` has an inhibition of 18.8%. For `COc1ccc(C(=O)C2CCCN(Cc3cc(C)c(O)c(C)c3)C2)c(OC)c1` (centres undefined), the inhibition was 110% (active). Molecule `Cc1ccc(NC(=O)CSc2nc(N)c3c4c(sc3n2)CSC(C)(C)C4)cc1` has an inhibition of 22.5%. In the case of `Cc1cc(NC(=O)CSc2nc(Cc3ccc(O)cc3)c(C)[nH]2)no1`, the inhibition is reported as 29.2%. For `N#Cc1c(-c2ccccc2)cc(-c2ccccc2)nc1SCCC(=O)O`, the inhibition was 3.1%. `CCCOc1ccc(N2C(=O)CC(N(CCc3ccc(OC)c(OC)c3)C(=S)Nc3ccccc3)C2=O)cc1` (centres undefined) showed an inhibition of -8.1%. For `O=C(COc1ccc2c3c(c(=O)oc2c1)CCC3)Nc1ccc(CN2CCOCC2)cc1`, the inhibition was -11.6%. For `Cn1c(Cl)cnc1C1CC(=O)c2cc(Cl)ccc2O1` (centres undefined), the inhibition was 76.3% (active). `COc1ccc(S(=O)(=O)NC(Cc2ccccc2)C(=O)O)cc1` (centres undefined) showed an inhibition of -1.3%. `CCOc1cc(Br)cc(C(c2c(C(=O)O)[nH]c3ccccc23)c2c(C(=O)O)[nH]c3ccccc23)c1O` gave an inhibition of 18%. In the case of `O=C(c1cccc2c1-c1ccccc1/C2=N/O)N1CCCCC1`, the inhibition is reported as 66.9% (active). `COc1ccccc1CNC(=O)Cn1nnnc1CN(C)C(C)C` gave an inhibition of -103%. For `CN(C(=O)n1cnc2ccccc21)c1ccccc1`, the inhibition was -29.2%. Work on `CCC(C)NC(=O)Cn1cc2c(n1)CCC(C)C2` (centres undefined) yielded an inhibition of 7.9%. `Cc1nnc(N/N=C/C(C)c2ccccc2)[nH]c1=O` (centres undefined) gave an inhibition of -10%. `CCOc1ccc(OCC)c(S(=O)(=O)n2cc(C)nc2CC)c1` gave an inhibition of -17.2%. Molecule `c1ccc(CCn2cnc3ccccc32)cc1` has an inhibition of -43.2%. In the case of `O=C(Cc1ccc(-c2ccccc2)cc1)Nc1ccccc1`, the inhibition is reported as -1.9%. Work on `O=C(NC1CCCC1)c1cc(COc2ccc3ncccc3c2)on1` yielded an inhibition of 26.8%. Work on `CCC1CCCCN1S(=O)(=O)c1ccc(S(=O)(=O)N(Cc2cccs2)C2CC2)cc1` (centres undefined) yielded an inhibition of 7.6%. With `CS(=O)(=O)c1nc(-c2ccccc2)cc(C(F)(F)F)n1` the inhibition was -5.3%. `COc1ccc(-n2nc3c(c2NC(=O)CCCl)CSC3)cc1` gave an inhibition of 1.9%. `CC(=O)c1c(C)[n+]([O-])c2ccc3c(non3O)c12` gave an inhibition of -20%. `CCOC(=O)c1sc(NC(=O)c2cccc(S(=O)(=O)N3c4ccccc4CC3C)c2)cc1C` (centres undefined) showed an inhibition of 6.7%. For `Cc1nnc(SCC(=O)c2ccccc2F)n1Cc1ccccc1`, the inhibition was -6.1%. In the case of `O=C1c2ccccc2C2=Nc3ccccc3SC(c3ccc(Cl)cc3)C12` (centres undefined), the inhibition is reported as 74.7% (active). Work on `CS(=O)(=O)N(CC(=O)N/N=C/c1ccc(OCC(=O)N2CCOCC2)cc1)c1ccccc1Cl` yielded an inhibition of -22.8%. For `CCOc1cccc(/C=N/Nc2nc(N3CCCC3)nc(N3CCCC3)n2)c1O`, the inhibition was 33.4% (active). Molecule `Cc1cc(NC(=O)c2ccccc2)n(-c2nc3ccccc3[nH]2)n1` has an inhibition of -15%. For `Clc1ccc(CSc2nnc(-c3ccc4c(c3)OCO4)o2)cc1`, the inhibition was -7.9%. `Cc1cccc(NC(=O)Cc2c(F)cccc2Cl)n1` showed an inhibition of -46.6%. `CCN(CC)CCCN1C=C2C(=O)C(C)(OC(=O)C3CCCC3)C(=O)C=C2C=C1c1ccsc1` (centres undefined) gave an inhibition of -2%. `CC(=O)CCSc1ncnc2sc(-c3ccccc3)cc12` showed an inhibition of -75.9%. Work on `CC1CCCN1CC#CC(O)(c1ccccc1)c1ccccc1` (centres undefined) yielded an inhibition of 0.2%.
